High-throughput results as filed in PubChem BioAssay.
Hits are enriched below; roughly 6.5% of the tested compounds scored in any of these assays.
Vaccinia Venus: qHTS for Stage-Specific Inhibitors of Vaccinia Orthopoxvirus: Venus Reporter Primary qHTS | Vaccinia virus Venus reporter expression, fluorescence | Potency, µM (highest dose often 36.5 µM), hits mostly inhibitors | 0.46% of 330,000 active; calls by dose curve; tested in A549 cells; further: nearly all actives have a fitted effect of over 30% in size
FMDV inh: High Throughput Screening for Foot and Mouth Disease Virus Antivirals | Potency, µM (top dose mostly 57.9 µM), most hits filed as inhibitors | FMDV antiviral cell-based qHTS | 1.2% of 410,000 active; calls by dose curve; tested in HEK293T cells; further: read-out not given here; nearly all actives have a fitted effect of over 45% in size
Lassa entry inh: qHTS for Inhibitors of binding or entry into cells for Lassa Virus; AID 540256, 2011; Lassa virus pseudotype entry inhibition, cell reporter; Potency, µM (top dose mostly 37.9 µM), hits mostly inhibitors; 1.2% of 300,000 active; calls by dose curve; tested in HEK293 cells; further: nearly all actives have a fitted effect of over 50% in size
Marburg entry inh: qHTS for inhibitors of binding or entry into cells for Marburg Virus. Potency, µM (doses to about 37.8 µM), hits mostly inhibitors. Marburg virus pseudotyped entry inhibition, cell reporter. AID 540276, 2011. 1.8% of 300,000 active; calls by dose curve; tested in HEK293 cells
HCMV antiviral: qHTS Assay for inhibitors of the human cytomegalovirus (HCMV). HFF cells, HCMV-luciferase reporter, 72 h; stronger effect = lower value. activity change, negative = inhibition, % at 57.5 µM. 4.5% of 410,000 active; in the data active means activity change below about -60%; inconclusive means no clear call, values can overlap the other calls; inactive means above about -39%
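After 16 h attachment at 37C, HFF cells received test compound and HCMV-luciferase (1 PFU/cell); reporter luminescence read 72 h later, data normalized against buffer-only and known inhibitor Salinomycin.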
VACV mCherry inh: qHTS for Stage-Specific Inhibitors of Vaccinia Orthopoxvirus: mCherry Reporter Primary qHTS | Vaccinia virus mCherry reporter infection, fluorescence | Potency, µM (highest dose often 36.5 µM), usual class: inhibitors | 0.63% of 310,000 active | AID 720579, 2013; calls by dose curve; tested in A549 cells; further: nearly all actives have a fitted effect of over 35% in size
Large screens that a line does not name were inactive; ! = a repeat was not active.

O=S(=O)(c1ccc(NC(=S)Nc2ccccc2)cc1)N1CCOCC1	none
CCCOC(=O)c1c(C)oc2c1cc(NS(=O)(=O)c1ccc(OCC)cc1)c1ccccc12	Vaccinia Venus inconclusive, Lassa entry inh inconclusive, Marburg entry inh inconclusive, HCMV antiviral -96.1, VACV mCherry inh inconclusive
Cc1ccccc1OCc1nc2ccccc2c(=O)n1/N=C/c1c[nH]c2ccccc12	Lassa entry inh inconclusive
CN(C)C(=O)c1cccc(-c2cccc(-c3nc(C(=O)NCc4ccccc4)cc4c3[C@@H](CCO)N(S(=O)C(C)(C)C)C4)c2)c1 (some centres undefined)	HCMV antiviral -61 (no result: Lassa entry inh, Marburg entry inh)
Cc1ccc(S(=O)(=O)Nc2cc(Cl)c(O)c3ncccc23)cc1	Vaccinia Venus inconclusive, Lassa entry inh inconclusive, Marburg entry inh inconclusive, HCMV antiviral -98.2, VACV mCherry inh inconclusive
COc1ccc(OCC(=O)N/N=C(\C)c2ccc(-n3ccnc3)cc2)cc1	none
COCCN(C(=O)Nc1ccc(F)cc1F)c1nc2ccccc2s1	none
COC(=O)Cn1c(CN2CCc3ccccc3C2)nc2c1c(=O)n(C)c(=O)n2C	FMDV inh inconclusive, HCMV antiviral -66 (no result: Lassa entry inh, Marburg entry inh)
CCc1nc(SCc2ccc(OCC(C)C)cc2)n[nH]1	Lassa entry inh inconclusive, Marburg entry inh 7.94µM, HCMV antiviral inconclusive
O=C(NCCC(NS(=O)(=O)OCC(Cl)(Cl)Cl)c1ccccc1)C(F)(F)F (centres undefined)	VACV mCherry inh inconclusive (no result: Lassa entry inh, Marburg entry inh)
O=[N+]([O-])c1ccc(O)c(/C=N/Nc2ccccn2)c1	Vaccinia Venus 5.01µM, Lassa entry inh inconclusive, Marburg entry inh inconclusive, HCMV antiviral -101.5, VACV mCherry inh 1.78µM
O=C(NC(Cc1c[nH]c2ccccc12)C(=O)Nc1ccc(F)cc1)c1cccs1 (centres undefined)	Lassa entry inh 1.4µM, Marburg entry inh inconclusive, HCMV antiviral inconclusive, VACV mCherry inh inconclusive
c1ccc(Nc2nnc(-c3ccc4c(c3)OCO4)o2)cc1	none (no result: Vaccinia Venus, FMDV inh, Lassa entry inh, Marburg entry inh, VACV mCherry inh)
CC(C)n1c(NCCc2ccccc2)nc2c1c(=O)n(C)c(=O)n2C	FMDV inh 16µM, Lassa entry inh inconclusive, Marburg entry inh inconclusive, HCMV antiviral -87
CCC(=O)NC1=C(Cl)C(=O)C(NC(=O)CC)=C(Cl)C1=O	Vaccinia Venus inconclusive, FMDV inh inconclusive, HCMV antiviral -94 (no result: Lassa entry inh, Marburg entry inh)
CCCCCCN1C[C@H](n2cc(-c3ccc(F)cc3)nn2)[C@@H](O)C[C@@H]1c1ccc(Cl)cc1	Vaccinia Venus 14.1µM, HCMV antiviral -102.4, VACV mCherry inh inconclusive (no result: Lassa entry inh, Marburg entry inh)
Nc1ncc(-c2ccc([N+](=O)[O-])cc2)cn1	Marburg entry inh inconclusive, HCMV antiviral -94.8
Nc1ccccc1-c1ccc([N+](=O)[O-])cc1	Lassa entry inh inconclusive, Marburg entry inh 5.62µM, VACV mCherry inh inconclusive
CCOC(=O)CN1C(C(=O)c2ccccc2)=C(OC(=O)c2ccccc2)c2ccccc2S1(=O)=O	none
COc1ccccc1OCCCCCc1c(C)n[nH]c1C	FMDV inh inconclusive, HCMV antiviral -61.4 (no result: Vaccinia Venus, VACV mCherry inh)
c1ccc(-c2nn3c(-c4ccccc4)nnc3s2)cc1	none
CCOc1ccc(CCNC(=O)CSCC(=O)Nc2cccc(C)c2)cc1OCC	none
COc1ccccc1CN1CCC2(CC1)CCN(C(=O)c1csnn1)CC2	none (no result: Vaccinia Venus, Lassa entry inh, Marburg entry inh, HCMV antiviral, VACV mCherry inh)
CCO[C@H]1[C@H](NC(=O)c2cccnc2)c2ccccc2C12CCN(C(=O)c1cc(C)n(C)n1)CC2	none (no result: Lassa entry inh, Marburg entry inh, HCMV antiviral)
CCCCn1c(=O)[nH]c(=O)c2c1nc(-c1ccccc1F)n2Cc1ccccc1OC	FMDV inh inconclusive, Lassa entry inh 11.2µM, Marburg entry inh inconclusive
CC1CCN(CCCNC(=O)c2ccc3c(Cl)c4c(nc3c2)CCCC4)CC1	Lassa entry inh inconclusive, Marburg entry inh 10µM, HCMV antiviral inconclusive
Cc1ccc(Cl)cc1NC(=O)C(NS(=O)(=O)c1cccs1)c1ccccc1 (centres undefined)	FMDV inh inconclusive, Lassa entry inh inconclusive, Marburg entry inh inconclusive, HCMV antiviral -70.2
Cc1ccc2c(Cl)cc(Cl)c(O)c2n1	Vaccinia Venus inconclusive, FMDV inh 10µM!, Lassa entry inh inconclusive, Marburg entry inh 11.2µM, HCMV antiviral -74.7, VACV mCherry inh inconclusive
COc1ccc2nc(NC(=O)c3ccccc3C(=O)O)sc2c1	none (no result: Vaccinia Venus, Lassa entry inh, Marburg entry inh, VACV mCherry inh)
CN(CC(=O)NCCc1ccc(Cl)cc1)S(=O)(=O)c1cccs1	none
CCc1ccc2c(c1)NC(=O)C2(C)Cc1cccc(F)c1 (centres undefined)	HCMV antiviral inconclusive (no result: Lassa entry inh, Marburg entry inh)
COc1cc2c(cc1OC)n(CC(=O)c1ccc(C)cc1)c(=O)n1nc(CCn3nc(C)cc3C)nc21	none (no result: Marburg entry inh)
O=C(N/N=C/c1cccc(O)c1)c1cc(-c2ccccc2)nc2ccccc12	none (no result: Vaccinia Venus, Lassa entry inh, Marburg entry inh, VACV mCherry inh)
COC(=O)c1ccc(/C=N/NC(=O)c2ccc3nc[nH]c3c2)cc1	HCMV antiviral inconclusive (no result: Vaccinia Venus, Lassa entry inh, Marburg entry inh, VACV mCherry inh)
COc1ccc(NC(=O)COC(=O)CCNS(=O)(=O)c2ccccc2)cc1OC	none
COc1ccc(-c2n[nH]c(C)c2-c2ccc(Cl)cc2)c(O)c1OC	FMDV inh 32µM, Lassa entry inh inconclusive, HCMV antiviral inconclusive (no result: Vaccinia Venus, VACV mCherry inh)
CCN(CC)c1ccc(C=C(c2nnnn2-c2ccccc2)c2nnnn2-c2ccccc2)cc1	Lassa entry inh 2.51µM, Marburg entry inh inconclusive
O=C(Oc1c(Cl)cc(Cl)c2cccnc12)c1ccco1	Vaccinia Venus inconclusive, FMDV inh inconclusive, Lassa entry inh inconclusive, Marburg entry inh inconclusive, HCMV antiviral -101.7, VACV mCherry inh 12.6µM
c1ccc(CNc2nc3ccccc3c3nc(-c4ccccc4)nn23)cc1	none (no result: Lassa entry inh)
CC1CCN(S(=O)(=O)c2ccc3c(c2)C(=NO)c2cc(S(=O)(=O)N4CCC(C)CC4)ccc2-3)CC1	Vaccinia Venus inconclusive, FMDV inh inconclusive, Lassa entry inh 2.5µM, Marburg entry inh inconclusive, HCMV antiviral -99, VACV mCherry inh 2.8µM
CCOC(=O)c1nnn(-c2nonc2-n2cccc2)c1CN1CCC(C)CC1	Lassa entry inh inconclusive, Marburg entry inh inconclusive, HCMV antiviral inconclusive
CS(=O)(=O)Nc1cccc(-c2nc(NCc3cccs3)c3ccccc3n2)c1	none (no result: Lassa entry inh, Marburg entry inh, HCMV antiviral)
COc1ccc(Nc2oc(-c3ccc(COc4ccccc4C)o3)nc2C#N)cc1	FMDV inh inconclusive
CC(=O)C(c1ccccc1)C(c1ccccc1)C(C)[N+](=O)[O-] (centres undefined)	none
Cc1ccccc1Cn1cccc(C(=O)Nc2nc3ccccc3s2)c1=O	FMDV inh 22µM, Lassa entry inh inconclusive, HCMV antiviral -71 (no result: Marburg entry inh)
CCOc1ccc(S(=O)(=O)/N=C(/c2ccccc2)N(C)C)cc1	none (no result: Vaccinia Venus, Lassa entry inh, Marburg entry inh, VACV mCherry inh)
NC1=CC(=O)C(=O)c2ccccc21	Vaccinia Venus inconclusive, FMDV inh 40µM, Lassa entry inh inconclusive, Marburg entry inh inconclusive, HCMV antiviral -64, VACV mCherry inh 14µM
CCN(CC)c1cc(C)c2cc(NC(=O)c3cccc(OC)c3OC)ccc2n1	HCMV antiviral inconclusive
COc1ccc(C(=O)NCCSc2ccccn2)cc1	FMDV inh inconclusive, Lassa entry inh 14.1µM, Marburg entry inh inconclusive (no result: VACV mCherry inh)
COC(=O)c1c(C(=O)OC)c(-c2ccc(C)cc2)n2c1CCC2	none (no result: Vaccinia Venus, VACV mCherry inh)
